# Rows were chosen to be rich in hits. Some 2.4% of all compounds tested hit in one or more screens of this group.
# ANO1 block – mouse TMEM16A channel inhibition, primary screen | Q8BHY3 | HEK293 TMEM16A/YFP iodide influx fluorescence, ionomycin | normalized B-score (activity score, 25-100; higher = stronger inhibition) at 10 µM | 310,000 tested, 1.2% active | AID 588511;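 active = ratio plate-corrected score three or more library SD toward inhibition, starting fluorescence score within five deviations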;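 note: score derived from kinetic fluorescence span divided by baseline fluorescence per well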
# TMEM16A act – activators or potentiators of mouse TMEM16A chloride channel; Q8BHY3; HEK293 TMEM16A/YFP-H148Q/I152L, iodide quench fluorescence; stronger effect = lower value; B-score at 10 µM; 340,000 tested, 0.3% active; AID 623877;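 active = fluorescence-ratio B-score plate-corrected deviation score at least 3 library SD below zero, with starting fluorescence score within 5 deviations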;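 note: channel opened by trigger with iodide after compound preincubation; score built on the fluorescence ratio of max minus min over baseline; more negative score means more quench and so TMEM16A activation or potentiation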
# CHT block – inhibitors of human choline transporter CHT. Q9GZV3. CHT-expressing cells, membrane potential dye, choline response; stronger effect = lower value. B-score at 10 µM. 310,000 tested, 0.86% active. AID 488975;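 active = B-score over 3 SD under the library average, and starting fluorescence ratio not unusually high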;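 note: choline stimulus applied at its EC90 after an EC20 pre-addition; B-score computed on integrated fluorescence ratio after choline addition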
# CHT PAM – human CHT allosteric activation. B-score at 10 µM. 310,000 tested, 0.49% active. AID 488977. CHT-expressing cells, membrane potential dye, choline EC20; stronger effect = higher value; LV-AA mutant CHT in HEK293 cells. Q9GZV3;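 active = initial fluorescence not abnormally high and integrated response B-score, plate-corrected, over 3 SD above library mean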
# Starred values were filed as active, the others as inactive; i = inactive; x = no result shown.
SMILES,ANO1 block,TMEM16A act,CHT block,CHT PAM
CC(C)NC(=O)c1ccc(NC(=O)CC2SC(N3CCCC3)=NC2=O)cc1 (stereo not given),x,i,x,x
Cc1ccccc1CS(=O)(=O)c1nnc([C@H](Cc2ccccc2)NC(=O)OC(C)(C)C)o1,i,-5.21*,i,i
COC(=O)c1scc(C)c1NC(=O)Nc1ccccc1,25*,i,i,i
CCOC(=O)C1CCN(S(=O)(=O)c2c(Cl)ccc3nonc23)CC1,i,i,-5.42*,i
CCOC(=O)C1OC1(c1ccccc1)c1ccccc1 (stereo not given),x,i,x,x
CCCN1CNc2c(c(=O)[nH]c(=S)n2-c2ccc(Cl)cc2)C1,i,i,i,i
O=S(=O)(c1ccc2oc(=S)[nH]c2c1)N1CCCCC1,i,i,i,i
CCN=C(NCC)SC1CC(=O)N(c2cccc(OCC)c2)C1=O (stereo not given),i,-9.41*,i,i
O=C(Cn1ncc2c3ccccc3n(Cc3ccccc3F)c2c1=O)NCCCN1CCCC1=O,i,-5.21*,i,i
CCc1c(C)sc2nc(C(C)C)nc(SCC(=O)N3CCc4ccccc4C3)c12,100*,x,i,i
O=C(Nc1cccc(-c2cn3ccccc3n2)c1)c1cc2ccccc2oc1=O,i,i,i,i
CCCCN(C(=O)c1ccc(S(=O)(=O)N(C)C)cc1)c1nc2ccccc2s1,i,-9.05*,i,i
CC(C)(CNS(=O)(=O)c1cccs1)N1CCOCC1,x,i,x,x
Cc1cc(S(=O)(=O)Nc2ccc3c(c2)n(C)c(=O)n3C)ccc1F,100*,i,i,i
O=C(COc1ccc(C(=O)O)cc1)Nc1cccc(C(F)(F)F)c1,i,i,i,i
CC(C)S(=O)(=O)C1=NSC2=NC(=O)/C(=C\c3ccc(-c4ccccc4)o3)C(=N)N21,25*,i,i,i
COc1ccc(N(C(=O)Cc2cccs2)C(C(=O)NC2CCCCC2)c2cccn2C)cc1OC (stereo not given),i,-5.42*,i,i
CS(=O)(=O)c1ccccc1-c1nnc(NC(=O)COc2ccc(Cl)cc2)o1,i,i,i,i
CCn1cc(/C=C(\NC(=O)c2ccccc2Cl)C(=O)N2CCOCC2)c2ccccc21,i,i,i,i
CC1=NOC(=O)/C1=C\c1ccc(-c2cc(Cl)ccc2Cl)o1,i,-5.4*,i,i
CC(C)C[C@H]1CN=C(Nc2ccccc2)N1CCc1cccc(F)c1,x,-5.15*,x,x
Cc1ccccc1N(CC(=O)NC1CCCC1)C(=O)C1(C)CC(=O)N=C2C=CC(Cl)=CN21 (stereo not given),i,i,i,i
CCOC(=O)CC1C(=O)NCCN1S(=O)(=O)c1ccc(Cl)cc1Cl (stereo not given),i,i,i,i
C=C1C(=O)c2sccc2C(c2ccc(OC)c(OC)c2)C1COC(C)=O (stereo not given),x,-4.85*,x,x
Cn1c(SCC(=O)NC2CC2)nnc1-c1ccccn1,i,i,i,i
SMILES,ANO1 block,TMEM16A act,CHT block,CHT PAM
CCCCCCCNC(=O)c1ccc(N2CCC3(CC2)OCCO3)c([N+](=O)[O-])c1,100*,i,i,i
COc1cc(CCC(=O)OCC(=O)Nc2ccc(Br)cc2F)cc(OC)c1OC,i,i,i,i
Nc1cc(S(=O)(=O)Nc2ccccc2Cl)ccc1N1CCOCC1,i,i,i,i
Cc1csc(NC(=O)Cc2nn(C)c(=O)c3ccccc23)n1,25*,i,i,i
O=C(NNC(=O)C1CCN(c2ncccn2)CC1)c1ccncc1,i,i,i,i
COc1ccccc1-c1cc(C(=O)Nc2cccnc2)no1,i,i,i,11*
CCOC(=O)c1c(C)n(C)c2cc(Br)c(C)cc12,i,i,i,i
O=[N+]([O-])c1c(Nc2ccc(O)cc2)cc(Cl)c2nonc12,100*,-8.29*,i,i
Cc1ccccc1CC(=O)c1ccc(O)c(C)c1O,i,i,i,i
CCCCNC(=O)c1ccc(NC(=O)CC2SC(N3CCCC3)=NC2=O)cc1 (stereo not given),x,-26*,x,x
COc1ccc(-n2c(C)ccc2C)c([N+](=O)[O-])c1,i,i,i,i
Cc1noc(C)c1S(=O)(=O)Nc1ccccc1Cl,i,i,i,i
COC(=O)Cc1ccc(NC(=S)NCCCN2CCOCC2)cc1,i,i,-6.78*,i
CN(C)CC/C=C1\c2ccccc2COc2ccccc21,i,i,i,i
CCOC(=O)N1CCN(C(=S)Nc2ccc3nc(N4CCN(CC)CC4)cc(C)c3c2)CC1,i,i,-8.34*,i
C=CCC1(CC=C)CCCN1C(=O)c1cc(COc2cncc(Cl)c2)on1,25*,i,i,i
O=C([O-])c1cc(-c2ccccc2)cc(-c2ccccc2)[n+]1Cc1ccccc1,i,x,i,6.79*
O=c1c(Cc2ccc(Cl)cc2Cl)c(O)ccn1Cc1ccc(Cl)cc1,100*,i,i,i
CCOC(=O)c1c(C)n(C)c2ccc(OC)c(NC(=O)CN3CCSCC3)c12,i,i,i,i
CC1=NOC(=O)/C1=C/c1ccc(-c2ccc(Cl)cc2)o1,i,i,i,i
O=C1Nc2ccc(Cl)cc2[C@@](C#CC2CC2)(C(F)(F)F)O1,100*,x,i,i
COC(=O)c1ccc2[nH]c3cccc(/C(=C/c4ccccc4)c4ccccc4)c3c2c1,i,i,i,i
C=CCSc1nc(O)c(CC)c(=O)n1C(C)CC (stereo not given),i,i,i,i
Cc1cc(C)n2nc(SCc3ccccc3)nc2n1,i,i,i,i
Cc1cccc(C2(c3cccc(C)c3)CC2C(=O)Nc2ccc([N+](=O)[O-])cc2O)c1 (stereo not given),100*,i,i,i
SMILES,ANO1 block,TMEM16A act,CHT block,CHT PAM
CCc1nnc(NC(=O)c2nc(S(=O)(=O)Cc3ccccc3)ncc2Cl)s1,i,i,i,i
CCc1ccc(/C=C2/SC(=S)N(CCCC(=O)Nc3ccccc3C(=O)O)C2=O)cc1,100*,i,-7.51*,i
CCOC(=O)CN1C(=O)NC(C)(c2ccc(OC(F)F)cc2)C1=O (stereo not given),25*,i,i,i
Cc1c(C(=O)O)sc2nc3n(c(=O)c12)CCC3,i,i,i,i
Cc1ccccc1C(=O)Oc1ccccc1N1C(=O)C2CC=CCC2C1=O (stereo not given),i,i,i,i
Nc1c2c(nc3ccccc13)N(c1ccccc1)CC2,i,i,i,i
CCOC(=O)[C@H]1[C@H]2COc3ccc(OC)cc3[C@@H]2N2C(=O)c3cc(OC)c(OC)cc3NC(=O)[C@@]12C,i,i,i,i

# Screening data: PubChem, Johns Hopkins Ion Channel Center
